Screening data (PubChem BioAssay)
Rows were chosen to be rich in hits. Some 9.2% of all compounds tested hit in one or more screens of this group.
Rab9 prom act = Rab9 promoter activation; Huh7 Rab9 promoter-luciferase reporter, luminescence, 24 h; Potency, µM (titrated, usually from 9.22 µM), actives largely listed as activators; actives 2.8% (n = 320,000); further: nearly all actives have a fitted effect of over 60% in size
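Stable Rab9-luc Huh7, 1500 cells/well, 2 h settle; cmpd in DMSO, 24 h, 37 °C/5% CO2; luciferase reagent 10 min RT; luminescence.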
NPC1 prom act = activates the NPC1 promoter | Huh7 NPC1 promoter luciferase reporter, 24 h | Potency, µM (titrated, usually from 9.22 µM), hits mostly activators | actives 2.4% (n = 320,000) | AID 485313; further: nearly all actives have a fitted effect of over 60% in size
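Readout is luciferase luminescence, reflecting NPC1 promoter activation in stably transfected Huh7 cells after 24 h compound exposure at 37 °C in reduced-serum medium with 10% FBS.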
SMN2 splice up = enhancers of SMN2 splice variant expression; HEK293 SMN2-luciferase splicing reporter, luminescence, 30-36 h; Potency, µM (top dose mostly 46.1 µM), most hits filed as activators; actives 2.8% (n = 210,000); AID 1458; further: nearly all actives have a fitted effect of over 55% in size
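HEK293 cells carry an SMN2 minigene-luciferase reporter in which exon 7 inclusion puts luciferase in frame. Cells were seeded at 2000 cells/well, attached for 10-12 hours, then exposed to compounds for 30-36 hours at 37C before ONE-Glo luminescence.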
ELG1 genotoxic = induces genotoxicity in HEK293T cells with luciferase-tagged ELG1. HEK293T ELG1-luciferase reporter, luminescence, 16 h. Potency, µM (doses to about 46 µM), actives largely listed as activators. actives 1.3% (n = 330,000); further: nearly all actives have a fitted effect of over 60% in size
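Luminescence read-out: rising ELG1-luciferase signal, reflecting elevated ELG1 protein under genetic stress, flags genotoxic compounds. Cells were treated for 16 hr at 37 °C before ONE-Glo detection.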
FLuc counter = firefly luciferase modulation, counter-screen for miR-21 project; P08659; purified FLuc, Km substrates, luminescence inhibition; Potency, µM (top dose mostly 57.5 µM), actives largely listed as inhibitors; actives 6.9% (n = 360,000); further: nearly all actives have a fitted effect of over 55% in size
Target sequence (P08659 whole entry, looked up): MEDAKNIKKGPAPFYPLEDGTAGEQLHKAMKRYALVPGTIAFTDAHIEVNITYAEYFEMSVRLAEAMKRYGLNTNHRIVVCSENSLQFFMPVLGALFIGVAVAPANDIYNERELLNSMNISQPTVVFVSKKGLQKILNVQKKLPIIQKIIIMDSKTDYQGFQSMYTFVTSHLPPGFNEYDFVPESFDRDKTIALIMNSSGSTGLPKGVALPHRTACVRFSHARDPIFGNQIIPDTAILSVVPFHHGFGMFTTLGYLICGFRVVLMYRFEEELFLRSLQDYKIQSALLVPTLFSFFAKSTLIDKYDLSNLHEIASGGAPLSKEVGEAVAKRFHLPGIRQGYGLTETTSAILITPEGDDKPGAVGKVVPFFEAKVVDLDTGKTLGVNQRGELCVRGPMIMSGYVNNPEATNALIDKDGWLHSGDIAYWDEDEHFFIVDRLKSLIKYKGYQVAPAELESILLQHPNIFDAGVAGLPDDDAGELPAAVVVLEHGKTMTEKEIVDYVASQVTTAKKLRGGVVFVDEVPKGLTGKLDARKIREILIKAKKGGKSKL
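Purified P. pyralis luciferase, 10 nM final, with Km-level 10 uM D-luciferin and 10 uM ATP in 50 mM Tris acetate pH 7.5, 10 mM Mg acetate, 0.01% Tween-20, 0.05% BSA; 6-point qHTS titration about 60 µM downward; luminescence read.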
ELG1 DNA repair = blocks ELG1-dependent DNA repair in HEK293T cells; HEK293T ELG1-luciferase reporter, luminescence, 16 h; DNA damage induced by 5-fluorouridine; Potency, µM (doses to about 46.1 µM), most hits filed as inhibitors; actives 2.3% (n = 330,000); AID 504467; further: nearly all actives have a fitted effect of over 55% in size
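HEK293T cells expressing luciferase-tagged ELG1 (2,000/well) received 5-Fluorouridine plus compound or DMSO for 16 hr at 37 °C. Luciferase was read by ONE-Glo luminescence after 30 min at room temperature.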
Each line names hits and unclear results; the compound was inactive in the other large screens. The call rests on the fitted dose curve; in most records, active means well fitted curve in the direction sought with a large enough effect; inconclusive means small, poorly fitted or top-dose-only effect, or another doubt; inactive means no such curve, though single readings can be large; an effect the other way counts as inactive or inconclusive.

Cc1cccc(C)c1NC(=O)CCCn1c(=O)c2cccn2c2ccccc21	FLuc counter 5.4µM (no result: Rab9 prom act, NPC1 prom act, SMN2 splice up, ELG1 genotoxic, ELG1 DNA repair)
Cc1ccc(NC(=O)CSc2nc3ccc(Br)cc3[nH]2)c(C)c1	none (no result: Rab9 prom act, NPC1 prom act, ELG1 genotoxic, ELG1 DNA repair)
O=C(Nc1cccc(F)c1)c1ccc2c(c1)OCO2	Rab9 prom act 1.6µM, NPC1 prom act 2.8µM, SMN2 splice up 6.3µM, ELG1 genotoxic 5.2µM, FLuc counter 11µM, ELG1 DNA repair inconclusive
Cc1cc(NCCCn2ccnc2)n2nc(-c3ccc(Cl)cc3)cc2n1	NPC1 prom act inconclusive, FLuc counter inconclusive, ELG1 DNA repair inconclusive
CCCCN(C(=O)CCNC(=O)NC12CC3CC(CC(C3)C1)C2)c1c(N)n(CCC)c(=O)[nH]c1=O	none (no result: SMN2 splice up)
C=CCNC(=O)C1CCN(c2cc(C)nc(-c3ccccc3)n2)CC1	none
O=C(CCC(=O)c1cccs1)Nc1ccc(N2CCCCC2)cc1	FLuc counter 19µM
Cc1ccc(-c2csc(=Nc3ccccc3)n2Cc2ccc3c(c2)OCO3)cc1	SMN2 splice up inconclusive (no result: Rab9 prom act, NPC1 prom act, ELG1 genotoxic, ELG1 DNA repair)
Cc1cccc(-c2cc3nc(C)c(C)c(NCCCn4ccnc4)n3n2)c1	FLuc counter 15µM, ELG1 DNA repair inconclusive (no result: SMN2 splice up)
Cc1ccc(NCCC(=O)c2cccs2)cc1	Rab9 prom act 2.8µM, NPC1 prom act inconclusive, ELG1 genotoxic inconclusive, FLuc counter 21µM, ELG1 DNA repair inconclusive
Cc1ncoc1C(=O)Nc1ncc([N+](=O)[O-])s1	Rab9 prom act 0.32µM, NPC1 prom act 0.71µM, SMN2 splice up 4.5µM, ELG1 genotoxic inconclusive, FLuc counter 6.7µM, ELG1 DNA repair inconclusive
C=CCn1c(SCC(=O)NC2CCS(=O)(=O)C2)nnc1-c1cc2c(s1)CCC(CC)C2 (stereo not drawn)	FLuc counter 11µM, ELG1 DNA repair inconclusive
COc1ccc2cc(CN(CC3CCCO3)C(=S)Nc3ccccc3)c(=O)[nH]c2c1 (stereo not drawn)	ELG1 DNA repair 8.2µM (no result: SMN2 splice up)
Oc1ccc(/C=N/Nc2nc(N3CCCCCC3)nc(N3CCCCCC3)n2)c(O)c1	ELG1 DNA repair inconclusive
C/C(CC(=O)Nc1ccc2c(c1)OCCO2)=N\NC(=O)COc1ccccc1	FLuc counter inconclusive, ELG1 DNA repair inconclusive (no result: SMN2 splice up)
Cc1onc(-c2ccc(Cl)cc2Cl)c1-c1csc(N/N=C/c2ccccc2)n1	none (no result: SMN2 splice up)
O=C(c1cc(C(F)(F)F)cc(C(F)(F)F)c1)N1CCC[C@@]2(CCN(Cc3nccs3)C2)C1	none (no result: Rab9 prom act, NPC1 prom act, ELG1 genotoxic, FLuc counter, ELG1 DNA repair)
O=C(Nc1ccc(F)cc1)N1CCOCC1	SMN2 splice up inconclusive
O=C(Oc1ccc2c(c1)OCO2)c1cc2c(s1)CCC2	FLuc counter 3.8µM
COc1ccc2cc(CN(CC3CCCO3)C(=O)Nc3ccccc3OC)c(=O)[nH]c2c1 (stereo not drawn)	ELG1 DNA repair 7.3µM (no result: SMN2 splice up)
COC(=O)c1[nH]c2ccccc2c1NC(=O)CN1CCN(Cc2ccc3c(c2)OCO3)CC1	ELG1 DNA repair 4.61µM
Cc1cc(C)cc(NC(=O)c2cc(C)n(Cc3cccs3)c2C)c1	Rab9 prom act 0.71µM, NPC1 prom act 1.1µM, ELG1 genotoxic inconclusive, FLuc counter 0.34µM, ELG1 DNA repair inconclusive (no result: SMN2 splice up)
CSc1nnc(N2C(=O)C(O)=C(C(=O)c3ccc(C)o3)C2c2ccc(C)cc2)s1 (stereo not drawn)	Rab9 prom act 0.79µM, NPC1 prom act 0.63µM, ELG1 genotoxic 1.3µM, FLuc counter inconclusive, ELG1 DNA repair inconclusive (no result: SMN2 splice up)
CCn1cc(C(=O)NCCCN2CCC(C)CC2)c(=O)c2cc(S(=O)(=O)N3CCOCC3)ccc21	none (no result: SMN2 splice up)
Cc1ccc(NC(=O)CCC(=O)c2cccs2)cc1	FLuc counter 11µM
Cc1noc(C)c1COc1ccccc1C(=O)NC(C)c1ccc(Cl)cc1 (stereo not drawn)	none (no result: SMN2 splice up)
CC(=O)N1CCN(C(=O)c2cc3ccccc3o2)CC1	ELG1 DNA repair inconclusive (no result: SMN2 splice up)
COc1ccc(Cl)cc1C(=O)Nc1nnn(C)n1	none
COc1ccc(Br)cc1C(=O)Nc1nc2ccc(F)cc2s1	FLuc counter inconclusive (no result: Rab9 prom act, NPC1 prom act, ELG1 genotoxic, ELG1 DNA repair)
CCOC(=O)CN(C(=O)COc1nc(-c2ccccc2)cc(C)c1C#N)c1ccccc1C	ELG1 DNA repair 21µM (no result: SMN2 splice up)
COC(=O)c1ccc2nc(NC(=O)CSCC(=O)OCC(=O)c3ccccc3)sc2c1	FLuc counter 17µM, ELG1 DNA repair inconclusive
CCOC(=O)N1CCN(C(=O)c2cn(C)c(=O)c3c2c2ccccc2n3C)CC1	ELG1 DNA repair inconclusive
COC(C)(C)[C@@H](O)COc1c2ccoc2cc2oc(=O)ccc12	none (no result: SMN2 splice up)
CC1CC(C)CN(C(=O)c2cc3ccccc3o2)C1 (stereo not drawn)	Rab9 prom act inconclusive, ELG1 genotoxic 23.1µM, FLuc counter inconclusive, ELG1 DNA repair inconclusive (no result: SMN2 splice up)
CC1CCN(C(=O)c2cc3ccccc3o2)CC1	Rab9 prom act inconclusive, NPC1 prom act inconclusive, SMN2 splice up inconclusive, ELG1 genotoxic 13µM, FLuc counter 19µM, ELG1 DNA repair inconclusive
Nc1nc2ccc(Oc3ccccc3)cc2s1	Rab9 prom act 4µM, NPC1 prom act 2.8µM, SMN2 splice up inconclusive, ELG1 genotoxic 8.2µM, FLuc counter 8.5µM, ELG1 DNA repair inconclusive
